# In ChEMBL document CHEMBL4513216, “Probing the Open Global Health Chemical Diversity Library for Multistage-Active Starting Points for Next-Generation Antimalarials” (ACS Infect Dis, 2020):
# About 2,700 (4%) of roughly 68,000 compounds showed an effect of 50% or more. Only a selection was taken, and strong results are over-represented in it overall.
# Tested on: Plasmodium berghei
# Assay: Screen against P. berghei liver stage (PbLuc), transformed with Luciferase, at 2uM
# Type: functional, HepG2
# Conditions: tested at 2 uM
row,SMILES,INHIBITION
1,O=C(c1ccc2c(c1)OCCO2)N1CCCC(n2ccnc2)C1 (stereo not given),78.98%
2,Cc1noc([C@H]2C[C@H]3OCC[C@H]3N(Cc3ccc(F)cc3)C2)n1,20.41%
3,COCC[C@]1(O)CCN(S(=O)(=O)c2ccc(C)cc2OC)C[C@H]1C,69.67%
4,CCc1ccc(S(=O)(=O)Nc2ccncc2)s1,-13.03%
5,Cc1nn(-c2ccccc2)c(C)c1CNC(=O)NC1CC1,28.73%
6,O=C(c1ccccn1)N1Cc2nccn2CC(COc2cccnc2)C1 (stereo not given),-28.34%
7,COc1coc(C(=O)Nc2nc(C)cs2)cc1=O,-1.29%
8,O=C(CCc1cccs1)Nc1ccnn1C1CCS(=O)(=O)C1 (stereo not given),-28.15%
9,O=C(N1CCCC1)N1C[C@@H]2CCNC[C@@H]21,32.05%
10,N#Cc1ccc(CNc2ncc(C#N)cc2Cl)cc1,51.88%
11,CCc1ocnc1C(=O)Nc1ccc2ccn(CCN(C)C)c2c1,53.19%
12,Cc1nc(NC(=O)c2ccc(-n3ncc(C#N)c3N)cc2)sc1C,78.98%
13,CN(Cc1ncnn1C)C(=O)CCn1ccc2ccccc21,-2.19%
14,CN1CC2(CCN(C(=O)CCc3nc4cccnc4n3C)C2)OC1=O (stereo not given),-31.03%
15,COc1cccc(-c2n[nH]cc2C(=O)NC(C)c2nc(C(C)C)no2)c1 (stereo not given),33.9%
16,CCN(CCO)C[C@@H]1CN(c2cc(C(F)(F)F)cc(C)n2)C[C@@H]1CO,14.59%
17,CC(C)C(=O)N1CCN(Cc2cnn(C)c2)CC2(CC(=O)N(C)C2)C1 (stereo not given),-2.69%
18,CC1CCN(C(=O)C(C)n2cc(Br)cn2)CC1 (stereo not given),20.8%
19,COc1cccc(CN(Cc2ccco2)Cc2cnc(C)n2C)c1,-4.04%
20,Cc1oc(C(=O)O)cc1S(=O)(=O)Nc1ccc(Cl)c(F)c1,56.67%
21,Brc1csc(CNCc2nnc3n2CCC3)c1,26.81%
22,Cc1csc(N2CCN(C(=O)NCCNc3ncccn3)CC2)n1,-10.6%
23,CCc1cc(NC(=O)C(c2cccc(F)c2)N2CCOCC2)[nH]n1 (stereo not given),35.36%
24,CN(C)C(=O)N1C[C@H]2CN(Cc3cccc(F)c3)C(=O)[C@H]2C1,18.8%
25,CNS(=O)(=O)Cc1ccc(CNC(=O)c2cccc(C)n2)cc1,65.77%
26,COCCn1cc2c(n1)C(CNC(=O)c1cc(C)[nH]c1C)OCC2 (stereo not given),60.14%
27,O=C(C1CCCCN1Cc1nc(-c2ccco2)no1)N1CCCC1 (stereo not given),-113.33%

row,SMILES,INHIBITION
1,O=C(N1CCCC1)N1CCC(Nc2ccncn2)CC1,39.44%
2,Cc1cc(C)cc(C(=O)NCCCNc2ncccn2)c1,29.13%
3,C=C(C)COc1cccc(C(=O)N(C)C(C)c2ccncn2)c1 (stereo not given),18.88%
4,O=C(c1ccccc1F)N1CCOC(c2nc(-c3ncccn3)no2)C1 (stereo not given),-14.56%
5,CCN(CC)C(=O)CN1CCC2(C=Cc3cc(Cl)c(C)cc3O2)CC1,1.4%
6,NC(=O)C1CN(C(=O)Nc2ccccc2SC(F)(F)F)CCO1 (stereo not given),-20.93%
7,O=C(c1cnc(-c2cccs2)s1)N1CCCN2CCCC2C1 (stereo not given),-38.96%
8,O=C(NCCn1ccnc1)N1CCN(Cc2ccsc2)CC1,-1.3%
9,CC(=O)Nc1cc(C2CC2)nn1-c1nc(C)c(C)c(=O)[nH]1,-8.91%
10,CC(C(=O)NCCOc1ccccc1)n1cncn1 (stereo not given),26.76%
11,c1ccc(Cn2ccnc2CNCC2CCCN2c2cccnn2)cc1 (stereo not given),11.2%
12,CCc1nnsc1C(=O)NCc1c(C)nn(CCOC)c1C,24.05%
13,CCN1CCC2(CCC1=O)CN(c1cnc3ccccc3n1)CCN2C (stereo not given),-40.52%
14,O=C(Cn1cccc2cc(-c3ccc(F)cc3)nc1-2)N1CCC(O)CC1,92.28%
15,Cc1cc(NC(=O)NC2CCN(C(C)C)CC2)c2ncccc2c1,-40.76%
16,Cc1nc(CN2C[C@H]3C[C@H](C(=O)NCC4CC4)N(C)[C@H]3C2)cs1,55.66%
17,Cc1ccc(CN2C[C@H]3C[C@H](C(=O)NCC4CC4)N(C)[C@H]3C2)o1,-13.53%
18,CSc1ccc(-c2nc(CN3CCC(NC(C)=O)CC3)c(C)o2)cc1,-11.37%
19,Cc1ccc([C@]2(O)CC[C@H]3CN(Cc4ccncc4)C[C@H]32)nc1,51.35%
20,CN(Cc1ccoc1)C(=O)CN1C(=O)OC(C)(C)C1=O,0.85%
21,CCCN(CCC)C1(Cc2cc(-c3cccc(O)c3)on2)COC1,50.72%
22,CCn1ncc(Br)c1CN(C)S(=O)(=O)c1ccc(C)cc1,0.3%
23,CCCn1cc(-c2cc(-c3cnc(OC)nc3)c(C#N)c(N)n2)c(C)n1,38.61%
24,CN1CCS(=O)(=O)[C@@H]2CCN(C(=O)c3ccccc3)CC[C@@H]21,71.83%
25,CCN(C)C[C@@H]1CN(S(=O)(=O)c2cccc(Cl)c2)C[C@@H]1CO,55.36%
26,Cc1ccc2c(c1)Oc1ncccc1C(=O)N2,9.43%
27,Fc1ccc(CC2CCN(Cc3cscn3)CC2)cc1,-23.58%

row,SMILES,INHIBITION
1,O=C(Cc1ccc2c(c1)CCO2)N1CCN(c2nccs2)CC1,-11.34%
2,COCCCNC(=O)CN(C)C1CCCN(c2cccnn2)C1 (stereo not given),64.16%
3,N#Cc1csc(CNCCOc2ccc(Cl)cn2)c1,10.91%
4,O=C(CC1CC2(CCNCC2)c2ccccc21)NCC1CC1 (stereo not given),-1.81%
5,O=C(COCC(F)(F)F)NC1CCCc2cc(OC(F)F)ccc21 (stereo not given),60.52%
6,Cn1ncc2c(=O)[nH]c(CN(Cc3ccco3)C3CC3)nc21,5.09%
7,C=C(C)CN1CCC(NC(=O)c2scnc2C)CC1,-7.13%
8,Cc1cc(C)n(CCN2CCC(N(C)Cc3noc(C4CC4)n3)C2)n1 (stereo not given),12.66%
9,COC(=O)CNC(=O)c1ccn(-c2ccc(Cl)c(Cl)c2)n1,-14.28%
10,Cc1cc(C2CCCN2C(=O)CN2CCc3ccccc32)on1 (stereo not given),18.37%
11,COc1ccc(C[C@H]2CN(C(=O)c3cc(C)no3)CC[C@H]2OC)cc1,51.26%
12,COC(=O)C1CCCN1C(=O)c1ccc(Cl)cc1F (stereo not given),-8.14%
13,Cc1ccc(CN(CCCn2ccnc2)Cc2cc(F)ccc2F)s1,20.71%
14,CCc1nc2n(n1)CC(NCc1nc(-c3cccnc3)no1)CC2 (stereo not given),41.71%
15,Cc1cn2c(n1)C(CNCc1ccc(C)s1)CCC2 (stereo not given),-35.26%
16,Cc1ccc(S(=O)(=O)NCC(C)C#N)cc1Br (stereo not given),4.88%
17,COc1ccnc(N2CCC(=O)N(CC3CC3)C(C(C)C)C2)n1 (stereo not given),-61.87%
18,CCOc1nc2cnccc2n(CC(=O)NCCc2ccccc2)c1=O,28.85%
19,CCc1ccc(CN2CCCC(CO)(CCOC)C2)cc1 (stereo not given),22.74%
20,COc1cc(OC)cc(C(=O)N(C)Cc2nnc3ccccn23)c1,34.39%
21,Cc1cc(CN2CCN(C(=O)NCc3c(C)noc3C)CC2)on1,70.27%
22,CCOC(=O)[C@]12CCCN(Cc3nccs3)C[C@H]1CN(C(C)C)C2,34.47%
23,COc1ccccc1C1(CNc2ccnc(C(=O)N(C)C)c2)CC1,67.44%
24,CNc1cncc(C2CCCN2S(=O)(=O)c2ccc(F)cc2)n1 (stereo not given),2.8%
25,CCC(CC)CNCC1(S(C)(=O)=O)CCOCC1,59.99%
26,Cc1cc(NCCC(=O)NC2CCCC2)nc(-c2ccncc2)n1,-82.36%
27,C[C@@H]1CN(C(=O)CCc2nncn2C)C[C@@]1(O)C1CCC1,52.08%

row,SMILES,INHIBITION
1,O=C(CCNC(=O)C1CCCC1)NCc1ccccc1Cn1cncn1,-14.17%
2,Cc1cc(NCc2ccco2)nc2[nH]nc(N)c12,-0.89%
3,O=C(COCc1nc(-c2ccncc2)no1)N1CCCCC1,27.89%
4,CCc1nsc(NC2CCOC3(CCCC3)C2)n1 (stereo not given),-9.6%
5,CNC(=O)COC1COC2(CCN(Cc3cccnc3)CC2)C1 (stereo not given),28.88%
6,CC(=O)N(C)c1nc(CN2CCN(c3nccs3)CC2)cs1,-20.95%
7,CCc1nnc(C2Cc3ccccc3CN2Cc2cc(C)on2)o1 (stereo not given),33.9%
8,CC(NCc1ccc(-c2ccc(F)cc2)o1)c1nnc2n1CCC2 (stereo not given),-40.26%
9,COc1cccc(C(=O)NS(=O)(=O)c2cccc(C#N)c2)c1,-49.9%
10,Cc1cc(CN(C)CCN(C)c2ccccc2)no1,7.62%
11,CC[C@@H]1N(CC2CC2)CCC[C@]12CCC(=O)N2,10.49%
12,COc1cc(CNc2cc(N3CCCC3CO)ncn2)ccn1 (stereo not given),21.39%
13,Cn1ncc2c(NCCOCc3ccccc3)nc(C3CCCC3)nc21,-19.29%
14,CCC1(CO)CCN(C(=O)c2cc(COc3ccccc3F)[nH]n2)CC1,-64.06%
15,Cc1nc(C)n(CC2CCCN2CC(=O)Nc2ccncc2)n1 (stereo not given),-40.36%
16,O=C(CCCC(=O)NCc1cccc(Br)c1)NCCN1CCCC1,-32.11%
17,O=C(c1ccncc1F)N1CC2CC1(C(=O)N1CCCC1)C2,33.14%
18,CN(C)CCOCc1cncc2c1CCN(C(=O)c1cscn1)C2,-30.85%
19,N#Cc1cccc(C(=O)NC2CCc3c(ccc(=O)n3CC3CC3)C2)c1 (stereo not given),-7.45%
20,CC(=O)c1c(C)nn(S(=O)(=O)c2ccc(Cl)cc2)c1C,11.8%
21,Cc1ccc(Oc2c(F)cccc2OC[C@@H](N)CC(C)C)cc1,16.01%
22,Cc1csc(CN2CCC(C(=O)O)(n3ccc(-c4ccco4)n3)CC2)n1,-8.84%
23,Cc1nc(CN2CCC(C(=O)O)(n3ccc(-c4ccco4)n3)CC2)co1,-26.72%
24,Cc1nccn1CC1CCCN1S(=O)(=O)Cc1ccon1 (stereo not given),60.31%
